We go through six compounds from PubChem BioAssay (Tox21).

The nature of assay [1]: qHTS assay to identify small molecule agonists of H2AX (AID 1224845; active means well fitted activation curve with a large enough effect in the signal ratio in the repeat runs, not every such curve was filed as active; the % refers to the signal ratio). The method, boiled down: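 Wild-type CHO-K1 cells plated overnight, then exposed 3 hr at 37C to compounds at 15 concentrations (0.76% DMSO). Lysed, then HTRF anti-pH2AX(S139)-cryptate/anti-H2AX-d2 detection after 24 hr at room temperature; emissions 665 and 620 nm.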
Background: qHTS replaces the single test concentration by a dilution series.

Assay [2] can be described thus: qHTS assay to identify small molecule agonists of the hypoxia (HIF-1) signaling pathway (AID 1224846; active means well fitted activation curve with a large enough effect in the signal ratio in the repeat runs, not every such curve was filed as active; the % refers to the signal ratio). The method, boiled down: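 Reporter induction in HRE-bla ME-180 cells is taken as agonism: cells sit 5 hrs after plating, receive compounds or DMSO only, incubate 17 hrs at 37C under 5% CO2, and are loaded with CCF4-AM for beta-lactamase FRET measurement.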
A short description of assay [3]: qHTS assay to identify small molecule agonists of H2AX - cell viability counter screen (AID 1224847; calls by dose curve; further: top concentration of the series differs between compounds; nearly all actives have a fitted effect of over 30% in size). The method, boiled down:
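Wild-type CHO-K1 cells (10% FBS medium) were plated overnight at 37C, exposed to compounds at 15 concentrations for 3 hr at 37C (0.76% DMSO final), and viability was read as CellTiter-Glo luminescence after 30 min at room temperature.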

The nature of assay [4]: qHTS assay to identify small molecule antagonists of the estrogen related receptor (ERR) signaling pathway from Tox21 library (AID 1224848). Further: nearly all actives have a fitted effect of over 50% in size. Further: potency means the concentration at half of the fitted maximal effect. The essentials: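 First, 2,000 ERR cells per well were plated and held 6 h at 37 C/5% CO2. Next, compounds in DMSO were pinned in and left 18 h at 37 C. Finally, ONE-Glo was added and luminescence read after 30 min at room temperature.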

Assay [5] in a line: qHTS assay to identify small molecule agonists of the estrogen related receptor (ERR) signaling pathway from Tox21 library (AID 1224849; calls by dose curve; further: nearly all actives have a fitted effect of over 15% in size). The settings on record: ERR reporter cell line, ONE-Glo luciferase, 18 h; at 92.4 µM (top of the series) unless noted. The essentials:
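Tox21 compounds tested for ERR agonism in an NTP reporter cell line: 18 h treatment at 37 C, then ONE-Glo luminescence.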

The nature of assay [6]: qHTS RealTime-Glo MT Cell Viability Assay in HepG2 cells - 24 hour (AID 1224867). Further: nearly all actives have a fitted effect of over 50% in size. The essentials: (§1)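 Compound treatment began 5 h after plating HepG2 cells (600/well) with NanoLuc luciferase and prosubstrate. Plates stayed at 37 C for 40 h; luminescence was captured at six time points, 0 h through 40 h.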
A short description of assay [7]: qHTS RealTime-Glo MT Cell Viability Assay in HEK293 cells - 32 hour (AID 1224868). Further: top concentration of the series differs between compounds; nearly all actives have a fitted effect of over 50% in size. The essentials:
(§2)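 Quantitative high-throughput screen of the Tox21 10K library in HEK293: cells and RealTime-Glo reagents plated together, compound added at 5 h, luminescence monitored through 40 h at 37 C.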

A short description of assay [8]: A CellTox Green Cytotoxicity Assay to monitor cytotoxicity in HEK293 cells - 0 hour (AID 1224869). Further: nearly all actives have a fitted effect of over 50% in size. The method, boiled down:
(§3)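 Tox21 screen in HEK293: membrane-impermeant cyanine dye fluoresces on binding dead-cell DNA; compound pinned 5 h post-seeding, plates held at 37 C, signal read repeatedly through 40 h.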

The nature of assay [9]: qHTS RealTime-Glo MT Cell Viability Assay in HepG2 cells - 40 hour (AID 1224870). Further: nearly all actives have a fitted effect of over 50% in size. The method, boiled down: (§4)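 HepG2 cells mixed with RealTime-Glo MT reagents (NanoLuc plus cell-permeant prosubstrate) were seeded at 600 cells/well, incubated 5 h at 37 C/5% CO2, then pinned with compounds in DMSO; nonlytic luminescence tracked viability during 40 h treatment.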
The nature of assay [10]: A CellTox Green Cytotoxicity Assay to monitor cytotoxicity in HEK293 cells - 40 hour (AID 1224871). Further: nearly all actives have a fitted effect of over 45% in size. The method, boiled down:
as §3

Assay [11] can be described thus: qHTS RealTime-Glo MT Cell Viability Assay in HEK293 cells - 16 hour (AID 1224872). The essentials: as §2
Assay [12] in a line: qHTS RealTime-Glo MT Cell Viability Assay in HepG2 cells - 8 hour (AID 1224873). Further: nearly all actives have a fitted effect of over 55% in size. The method, boiled down:
as §4

A short description of assay [13]: qHTS RealTime-Glo MT Cell Viability Assay in HEK293 cells - 40 hour (AID 1224874). Further: nearly all actives have a fitted effect of over 50% in size. The following applies: RealTime-Glo luminescence; max response: active compounds read low. The method, boiled down:
(§5)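 HEK293 + NanoLuc + prosubstrate, 600 cells/well; 5 h, 37 C/5% CO2; compound 23 nL in DMSO by pintool; 37 C; luminescence read at 0, 8, 16, 24, 32 and 40 h time points.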

Assay [14] can be described thus: A CellTox Green Cytotoxicity Assay to monitor cytotoxicity in HEK293 cells - 24 hour (AID 1224875). Further: nearly all actives have a fitted effect of over 45% in size. The essentials: as §3
Assay [15] in a line: A CellTox Green Cytotoxicity Assay to monitor cytotoxicity in HepG2 cells - 16 hour (AID 1224876). Further: nearly all actives have a fitted effect of over 45% in size. The essentials:
(§6)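 Measurements at 0, 8, 16, 24, 32 and 40 h of treatment captured CellTox Green fluorescence in HepG2 cells that had been co-plated with reagent and preincubated 5 h at 37 C/5% CO2.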

The nature of assay [16]: qHTS RealTime-Glo MT Cell Viability Assay in HepG2 cells - 32 hour (AID 1224877). Further: nearly all actives have a fitted effect of over 55% in size. The essentials: as §1
A short description of assay [17]: A CellTox Green Cytotoxicity Assay to monitor cytotoxicity in HepG2 cells - 24 hour (AID 1224878). Further: nearly all actives have a fitted effect of over 45% in size. The essentials: as §6
Assay [18] in a line: qHTS RealTime-Glo MT Cell Viability Assay in HEK293 cells - 0 hour (AID 1224880). The method, boiled down:
as §5

A short description of assay [19]: A CellTox Green Cytotoxicity Assay to monitor cytotoxicity in HEK293 cells - 32 hour (AID 1224881). Further: nearly all actives have a fitted effect of over 40% in size. The method, boiled down: as §3
Assay [20] is described as follows: A CellTox Green Cytotoxicity Assay to monitor cytotoxicity in HepG2 cells - 40 hour (AID 1224879). Further: nearly all actives have a fitted effect of over 40% in size. The essentials: as §6

Each structure is given as a SMILES string. A number with no mark means an inactive call. Records with an inconclusive call do not appear. Calls of active or inactive are those of the source. Unless noted, the call rests on the fitted dose curve; in most records, active means well fitted curve in the direction sought with a large enough effect in the repeat runs; inconclusive means weak or mixed curves; inactive means no such curve, though single readings can be large; an effect the other way counts as inactive or inconclusive.
On the % scale 0 is the no-effect control and ±100 the full control effect.

Consider `Cc1ccc(C)o1`, for which the Potency entry in [1], in assay [3], in assay [4], in assay [6], in assay [7] and in assay [8] was “inactive” throughout. Moreover, the Potency entry in assay [9], in [10], in [11], in [12], in assay [14] and in [15] was “inactive” each time. For the same compound, the Potency entry in assay [16], in [17], in [18] and in assay [19] was “inactive” in each case. In addition, the outcome in [2] was inactive. Moreover, the activity change, positive = activation in assay [5] is 0.55%. For the same compound, the max response in assay [13] is -14.9%.
As for `CCCCCCCCCO`, the Potency entry in assay [1], in assay [3], in assay [4], in assay [6], in [7] and in assay [8] was “inactive” each time. Further, the Potency result in assay [9], in [10], in [11], in [14], in assay [15] and in [16] was “inactive” in each case. Moreover, the Potency result in [17], in assay [20] and in assay [19] was “inactive” each time. The result in [2] was inactive. Besides, the activity change, positive = activation in assay [5] was 5.42%. Besides, the max response in assay [13] is 18.9%.
As for `NC1CCN(c2nc3c(cc2F)c(=O)c(C(=O)O)cn3-c2ccc(F)cc2F)C1` (stereo not given), the Potency entry in assay [1], in [3], in assay [4], in [6], in assay [7] and in [8] was “inactive” in each case. For the same compound, the Potency result in [9], in [10], in assay [11], in assay [12], in assay [14] and in assay [15] was “inactive” throughout. Moreover, the Potency result in [16], in assay [17], in assay [20], in assay [18] and in assay [19] was “inactive” throughout. Besides, the outcome in [2] was inactive. The max response in assay [13] was -1.98%.
Turning to `CCCc1ccccc1`, the Potency entry in assay [1], in assay [3], in assay [4], in assay [6], in [7] and in assay [8] was “inactive” each time. Further, the Potency entry in assay [9], in [10], in [11], in assay [12], in [14] and in assay [15] was “inactive” each time. Also, the Potency entry in assay [16], in [17], in [20], in [18] and in assay [19] was “inactive” each time. Besides, the result in assay [2] was inactive. Moreover, the activity change, positive = activation in assay [5] was 2.82%. In addition, in assay [13], the max response was 0.274%.
`O=CNc1ccccc1`: the Potency result in [1], in [3], in [4], in assay [6], in assay [7] and in assay [8] was “inactive” throughout. Further, the Potency entry in assay [9], in [10], in [11], in [12], in assay [14] and in [15] was “inactive” in each case. The Potency entry in [16], in assay [17], in assay [20], in assay [18] and in [19] was “inactive” throughout. Also, the compound was called inactive in assay [2]. In assay [5], the activity change, positive = activation is -1.57%. Besides, the max response in [13] was -8.05%.
Consider `CCc1nn(C2CCCCC2)c2cc(C3(C#N)CCC(C(=O)O)CC3)ccc12` (stereo not given), for which the Potency result in assay [1], in assay [3], in assay [6], in assay [7], in [8] and in assay [9] was “inactive” each time. In addition, the Potency entry in assay [10], in [11], in assay [12], in assay [14], in assay [15] and in assay [16] was “inactive” throughout. Besides, the Potency entry in assay [17], in assay [20] and in assay [19] was “inactive” in each case. In addition, in [2], the compound was called inactive. The Potency in [4] was 48.6 µM (active). Also, the activity change, positive = activation in assay [5] was -46.5%. Moreover, the max response in [13] is 0.457%.
